Bioassay records (PubChem)
D2 ag-1: activates the human D2 dopamine receptor. P14416. HEK293 T-REx D2 cells, calcium flux agonist mode. activation, % at 2 µM. hit rate 0.53% among 340,000;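 active means activation over 3 SD above normal in the single-dose calcium agonist read, cut at about 30% in these data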
Target sequence (P14416 whole entry, looked up): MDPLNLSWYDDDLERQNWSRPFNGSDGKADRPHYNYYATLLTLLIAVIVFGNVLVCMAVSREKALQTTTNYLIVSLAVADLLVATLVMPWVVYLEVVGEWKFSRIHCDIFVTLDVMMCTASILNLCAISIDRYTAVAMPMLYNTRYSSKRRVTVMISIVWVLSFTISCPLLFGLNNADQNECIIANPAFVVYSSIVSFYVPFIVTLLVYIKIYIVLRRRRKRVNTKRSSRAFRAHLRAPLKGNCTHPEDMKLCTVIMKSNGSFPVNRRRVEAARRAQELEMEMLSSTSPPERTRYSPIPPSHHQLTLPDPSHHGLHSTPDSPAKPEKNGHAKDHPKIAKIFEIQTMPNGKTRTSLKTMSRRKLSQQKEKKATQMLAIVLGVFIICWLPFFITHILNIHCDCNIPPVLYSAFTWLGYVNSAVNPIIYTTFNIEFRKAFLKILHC
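HEK293 Trex D2 cells, tetracycline-induced, o/n 30 C 5% CO2; no-wash Ca dye, RT 30–90 min; 10-cycle baseline, 23 nl cpd added, kinetic Ca read 180 s; agonist hits = positive Ca response.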
D2 PAM-1: positively modulates the human D2 dopamine receptor allosterically. P14416. HEK293 T-REx D2, calcium flux, EC20 dopamine potentiation. potentiation, % at 10 µM. hit rate 0.34% among 340,000;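 active means potentiation over 3 SD above the plate norm, cut at about 30% in these data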
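Tetracycline-induced HEK293 T-REx cells force-coupled to calcium signalling expressed D2; compounds were pin-added after a 10 s baseline, read kinetically 180 s, then an EC20 dopamine challenge followed with a further 180 s calcium read.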
D2 antag: D2 dopamine receptor (human) antagonism | P14416 | AID 485344 | inhibition, % at 10 µM | HEK293 TREx D2 cells, calcium flux, dopamine EC80 | hit rate 2% among 340,000; in the data active means inhibition above about 30%; inactive means below that, where a call was filed
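Read-out: kinetic calcium fluorescence (1 cycle/s) in inducible HEK293 T-REx D2 cells after an EC80 dopamine addition that followed 180 s compound preincubation. Loss of the dopamine response indicates antagonism.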
D2 PAM-2: positive allosteric modulators of human D2 dopamine receptor | P14416 | DiscoveRx D2 beta-arrestin cells, luminescence, 90 min; 100% = 57 uM dopamine signal | potentiation, % (test concentration not listed) | hit rate 0.23% among 360,000 | AID 624464; in the data active means potentiation above about 50%; inconclusive means mostly about 30% to 49%
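PathHunter D2 cells, attached overnight at 37 deg C, received compound in DMSO plus dopamine at EC20 (50 nM final) for 90 min at 37 deg C. Beta-arrestin recruitment was read as luminescence after 1 h with detection reagent at ambient temperature.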
D2 ag-2: activates the human D2 dopamine receptor | DiscoveRx PathHunter D2 beta-arrestin, luminescence, 90 min; 100% = 57 uM dopamine signal | activation, % (concentration not given with the values) | hit rate 0.084% among 360,000; in the data active means activation above about 40%; inconclusive means between about 15% and that limit
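Agonist mode: compounds alone added to overnight-plated D2 PathHunter cells for 90 min at 37 C, with 57 uM final dopamine (EC100) defining full response. Beta-arrestin recruitment detected by chemiluminescent reagent, read after 1 h at ambient temperature.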
D3 ag: confirmation of human D3 dopamine receptor agonists, beta-arrestin; shares compounds with D2 ag-1; DiscoveRx D3 beta-arrestin cells, luminescence, 90 min; Potency, µM (series often up to 76.9 µM), actives largely listed as activators; hit rate 4% among 2,300; AID 720506; further: nearly all actives have a fitted effect of over 70% in size
D2 ag-3: counter-screen for D3 agonists: human D2 dopamine receptor agonism; shares compounds with D2 ag-1; DiscoveRx PathHunter D2 beta-arrestin, luminescence, 90 min; response scale: percent relative to full dopamine signal; Potency, µM (series often up to 76.9 µM), usual class: activators; hit rate 5.9% among 2,300; AID 720507; further: nearly all actives have a fitted effect of over 70% in size
Of the large screens only hits and unclear results are named; the others gave an inactive call (follow-up assays come after a bar, where shown). Only some compounds are listed: those with a hit (about 2.4% of all), similar ones and a draw of the others. Unless noted, the call rests on the fitted dose curve; in most records, active means well fitted activation curve with a large enough effect; inconclusive means small, poorly fitted or top-dose-only effect; inactive means flat fitted curve, though single readings scatter.

CCc1noc(C)c1C(=O)NNC(=O)COc1ccccc1C	none | D3 ag inactive | D2 ag-3 inactive
COc1cc(NC(=O)NCC2CCN(Cc3ccccc3Cl)CC2)cc(OC)c1OC	none
Nc1nc(CN2CCN(c3ccccc3)CC2)nc(Nc2ccc(Cl)cc2)n1	D2 ag-1 64, D2 antag 77, D2 PAM-2 inconclusive, D2 ag-2 43 | D3 ag inconclusive | D2 ag-3 18µM
O=C(CC[C@H]1O[C@@H](n2cnc3c(NC(=O)c4ccccc4)ncnc32)[C@H](O)[C@@H]1O)NCCc1cc2ccccc2[nH]1	none (no result: D2 ag-1, D2 PAM-1, D2 antag)
CC(OC(=O)c1ccc(-n2cnnn2)cc1)C(=O)Nc1ccc(F)c(F)c1F (stereo not drawn)	none | D3 ag inactive | D2 ag-3 inactive
COc1ccc(Nc2nc(N)nc(CN3CCN(c4ccccn4)CC3)n2)cc1	D2 ag-1 76, D2 antag 73, D2 ag-2 inconclusive | D3 ag inactive | D2 ag-3 inconclusive
OCC[C@H]1C[C@@H](O)[C@H](O)[C@]2(OCc3ccccc32)O1	none | D3 ag inactive | D2 ag-3 inactive
CCOC(=O)c1[nH]c2ccc(Br)cc2c1NC(=O)CCN1CCCC(C)(C)C1	D2 ag-1 60 | D3 ag inactive | D2 ag-3 inactive
COc1ccc(C2OC(=O)CC2C(=O)NCc2ccc(F)cc2)cc1OC (stereo not drawn)	none | D3 ag inactive | D2 ag-3 inactive
O=C(CC1NCCc2ccccc21)Nc1ccc(Oc2ccccc2)cc1 (stereo not drawn)	D2 ag-1 68, D2 antag 60 | D3 ag inactive | D2 ag-3 inactive
Cc1cc(C)cc(-n2ncc3c2CCCC3NC(=O)CCN2Cc3ccccc3C2=O)c1 (stereo not drawn)	none
O=C(c1cccs1)N1CCN(Cc2cn[nH]c2-c2ccc(F)cc2F)CC1	D2 ag-1 80, D2 antag 53, D2 ag-2 inconclusive | D3 ag inconclusive | D2 ag-3 inconclusive
COc1ccc(-n2cc(C(=O)N(C)c3cc(C)ccc3OC)c3ccccc3c2=O)cc1	none (no result: D2 antag, D2 PAM-2, D2 ag-2)
O=C(O)c1ccccc1C(=O)N1CC=C(c2ccccc2)CC1	none | D3 ag inactive | D2 ag-3 inactive
O=C(CN1CCN(c2ccccn2)CC1)NC1CCCC1	none | D3 ag inactive | D2 ag-3 inactive
Cc1cc(C)nc(N2CCCC(C(=O)NCc3ccc4c(c3)OCO4)C2)n1 (stereo not drawn)	none
CCCCCN1C(=O)/C(=C/c2c(N3CCc4ccccc4C3)nc3ccccn3c2=O)SC1=S	none (no result: D2 ag-1, D2 PAM-1, D2 antag)
N#CCC(=O)Nc1ccc(C(=O)NNC(=O)CCN2CCN(c3ccccc3)CC2)cc1	D2 ag-2 inconclusive (no result: D2 ag-1, D2 PAM-1, D2 antag) | D3 ag inconclusive | D2 ag-3 inconclusive
CN(C)S(=O)(=O)c1ccc(Cl)c(NC(=O)CN2CCc3ccccc3C2)c1	D2 ag-1 60.9, D2 antag 87.3, D2 ag-2 64.0 | D3 ag 10µM | D2 ag-3 14.1µM
COc1cc(NC(=O)c2ccccc2)c(OC)cc1NC(=O)CN1CCN(c2ccccn2)CC1	D2 PAM-2 inconclusive | D3 ag inconclusive | D2 ag-3 inconclusive
Nc1nc(CN2CCN(c3ccccc3F)CC2)nc(Nc2ccc3c(c2)OCCO3)n1	D2 ag-1 72, D2 antag 54, D2 ag-2 inconclusive | D3 ag inactive | D2 ag-3 inconclusive
CS(=O)(=O)N(CC(=O)N1CCOCC1)c1cccc(Cl)c1	none (no result: D2 ag-1, D2 PAM-1, D2 antag)
CCCN(CCC)CCNC(=O)c1cc2c(-c3ccccc3F)nn(C)c2s1	D2 ag-1 43, D2 antag 42, D2 PAM-2 inconclusive, D2 ag-2 67 | D3 ag inactive | D2 ag-3 inconclusive
Cc1cccn2c(=O)cc(COc3ccc(NC(=O)COc4ccc(F)cc4)cc3)nc12	none (no result: D2 ag-1, D2 antag, D2 PAM-2, D2 ag-2)
O=C(CN1CCN(C(=O)c2ccco2)CC1)Nc1cccc(S(=O)(=O)N2CCCC2)c1	none | D3 ag inactive | D2 ag-3 inactive
Cc1ccc(NC(=O)CCc2c(C)nc3c(-c4ccccc4)c(C)nn3c2C)c(C)c1	none (no result: D2 ag-1, D2 antag, D2 PAM-2, D2 ag-2)
COc1cccc(-n2cc(CNCc3c(C(=O)N(C)C)nc4ccc(Cl)cn34)cn2)c1	none (no result: D2 ag-1, D2 antag) | D3 ag inactive | D2 ag-3 inactive
CCN(CC)CCSc1nnc2c3ccccc3n(Cc3ccccc3)c2n1	D2 antag 60 | D3 ag inactive | D2 ag-3 inactive
O=C(NCCc1ccccc1)c1coc(=O)c(Br)c1	D2 ag-1 38.9 | D3 ag inactive | D2 ag-3 inactive
CCOC(=O)N1CCC(NCCNC(=O)c2cccs2)CC1	none (no result: D2 PAM-1) | D3 ag inactive | D2 ag-3 inactive
CCCNC(=O)C(Cc1cccc(C#N)c1)NC(=O)c1ccc(C#N)cc1 (stereo not drawn)	none | D3 ag inactive | D2 ag-3 inactive
C=CCNCc1cccn1-c1ccccc1	none | D3 ag inactive | D2 ag-3 inactive
COc1ccccc1N1CCN(CCCCOc2cccc3ccccc23)CC1	D2 ag-1 35, D2 antag 73 | D3 ag inactive | D2 ag-3 inactive
CCOC(=O)c1c(NC(=O)CSc2ncn[nH]2)sc(C(=O)NC)c1C	none
CCOC(=O)Nc1ccc(S(=O)(=O)Nc2nccc(C)n2)cc1	D2 ag-1 50.1 | D3 ag inactive | D2 ag-3 inactive
COc1cc(/C=C/C(=O)OCC(=O)Nc2cc(C)c(C)cc2[N+](=O)[O-])ccc1O	none | D3 ag inactive | D2 ag-3 inactive
O=S(=O)(c1ccccc1F)N1CCN(CCOc2ccccc2)CC1	D2 ag-1 31, D2 antag 39 | D3 ag inactive | D2 ag-3 inactive
O=C(CN1CCc2ccccc2C1)Nc1cccc(S(=O)(=O)N2CCCC2)c1	D2 ag-1 52.7, D2 antag 49.2 | D3 ag inconclusive | D2 ag-3 inconclusive
CCOc1ccc(NC(=O)NCCN2CCN(c3cccc(C)c3C)CC2)cc1	none
CCCn1c2ccccc2c2cnn(CC(=O)N(CCCOC(C)C)Cc3ccco3)c(=O)c21	none (no result: D2 antag, D2 PAM-2, D2 ag-2)
COc1ccc(N=C(N)SCc2ccccn2)cc1	D2 ag-1 33, D2 antag 45 | D3 ag inactive | D2 ag-3 inactive
O=C(Nc1cccc(S(=O)(=O)N2CCCCC2)c1)C1CCCN1S(=O)(=O)c1ccccc1F (stereo not drawn)	none | D3 ag inactive | D2 ag-3 inactive
CCCOc1ccc(CNC(=O)C2CCN(c3nc4ccccc4nc3C(F)(F)F)CC2)cc1	none (no result: D2 ag-1, D2 antag, D2 PAM-2, D2 ag-2)
OC(COc1ccc(CNCc2cccnc2)cc1)CN1CCc2ccccc2C1 (stereo not drawn)	D2 ag-1 54, D2 antag 49 | D3 ag inactive | D2 ag-3 inactive
O=C(Nc1nccs1)c1cccnc1	none | D3 ag inactive | D2 ag-3 inactive
CN1CC2=Cc3ccccc3OC23Oc2ccccc2C=C3C1	D2 ag-1 58.6, D2 antag 64.2 | D3 ag inactive | D2 ag-3 inactive
